CRE-bla Fsk = alters forskolin-stimulated CRE reporter signaling in CHO cells; 71,000 tested, 2.5% active; Potency, µM (series often up to 38.2 µM), inactives show at the highest dose activity change, negative = inhibition, usual class: activators; CHO CRE-bla reporter (cAMP response element driving beta-lactamase), forskolin EC10, beta-lactamase ratio; active = well fitted activation curve with a large enough effect in the signal ratio, with a control signal flat, not every such curve was filed as active; inconclusive = small, poorly fitted or top-dose-only effect, or effect the other way, or a change in a side signal; the % refers to the signal ratio; note: potency is the fitted concentration of half-maximal effect; % of control where 0% means no effect
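CRE-bla CHO reporter cells treated with compound titration plus EC10 NKH 477 (water-soluble forskolin), incubated 3 h at 37 °C; CCF4 loading 2 h at room temperature, 460/530 nm emission ratio read, AC50 values derived for positive or negative modulators.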
HSD17B inh = inhibitors of human HSD17B10 dehydrogenase; recombinant HSD17B10, NADH fluorescence kinetic; Potency, µM (doses to about 57.1 µM), for the others: top-dose activity change, negative = inhibition, hits mostly inhibitors; 75,000 tested, 7.6% active; AID 893;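 note: the protocol describes HADH2 (HSD17B10) and not the HSD17B4 of the title; potency is the fitted concentration of half-maximal effect; % is set by controls: 0 for no effect and ±100 for the full control effect; nearly all actives have a fitted effect of over 70% in size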
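Enzyme plus compound, 15 min room temperature; substrate mix added (NAD+ 1 mM, beta-hydroxybutyryl-CoA 90 uM final); plates read kinetically for NADH fluorescence. HADH2 was His-tagged, E. coli-derived, 20 nM.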
A350 fluor = compound fluoresces in the Alexa 350 spectral region; Compound autofluorescence, 340/450 nm, Alexa 350 dye-equivalents; stronger effect = higher value; max dye-equivalent concentration, M; 59,000 tested, 11% active; AID 590; in the data active = max dye-equivalent concentration above about 10 nM; inconclusive = mostly about 1.1 nM to 9.6 nM
AID923 = qHTS Assay for Allosteric/Competitive Inhibitors of Caspase-1: Spectroscopic Profiling in AFC Spectral Region; Potency, µM (series often up to 57.5 µM), for inactives: at the highest dose fluorescence increase, actives largely listed as activators; 75,000 tested, 1.1% active; compound fluorescence, AFC spectral region (405/520 nm); note: potency is the fitted concentration of half-maximal effect; 0% is about no effect
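Titrations up to 57 uM read every 20 sec for 3 min (405/520 nm) with 50 nM caspase 1 and 5 uM Ac-WEHD-AFC, pH 7.5 HEPES buffer. Fluorescence-vs-time intercept gave baseline, scaled against on-plate AFC standard.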
HADH2 inhib = blocks human hydroxyacyl-CoA dehydrogenase type II; recombinant HADH2, NADH fluorescence, beta-hydroxybutyryl-CoA; Potency, µM (titrated, usually from 57.1 µM), without a hit: at the highest dose activity change, negative = inhibition, actives largely listed as inhibitors; 73,000 tested, 3.4% active; AID 886; note: potency is the fitted concentration of half-maximal effect; % is set by controls: 0 for no effect and ±100 for the full control effect; nearly all actives have a fitted effect of over 60% in size
Target sequence (Q99714 whole entry, looked up, one chain of several): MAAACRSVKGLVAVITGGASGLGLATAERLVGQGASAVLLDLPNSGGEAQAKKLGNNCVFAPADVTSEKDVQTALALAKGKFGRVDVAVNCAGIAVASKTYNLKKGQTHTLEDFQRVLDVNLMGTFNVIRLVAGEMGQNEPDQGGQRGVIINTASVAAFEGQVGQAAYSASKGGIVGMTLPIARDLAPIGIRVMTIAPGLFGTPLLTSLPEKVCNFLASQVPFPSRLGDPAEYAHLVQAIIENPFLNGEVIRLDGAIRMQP
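His-tagged recombinant enzyme from E. coli, 20 nM, preincubated 15 min RT with compound; reaction started with 1 mM NAD+ and 90 uM beta-hydroxybutyryl-CoA in 100 mM Tris-HCl pH 9.0. NADH fluorescence (ex 360/em 450) read over 4 min; last-minus-first difference.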
4-MU autofl = compound fluoresces in the 4-MU spectral region; compound autofluorescence, 340/450 nm, 4-MU equivalents; stronger effect = higher value; max dye-equivalent concentration, M; 59,000 tested, 11% active; in the data active = max dye-equivalent concentration above about 10 nM; inconclusive = mostly about 1.1 nM to 9.6 nM
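Intrinsic fluorescence at 340/450 nm (ex/em) was read after 15 min at room temperature in pH 8.0, 100 mM Tris. Each compound concentration expressed as 4-MU-equivalent concentration from a six-point 4-MU standard series on each plate.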
Numbers without * were called inactive; i = inactive; ? = inconclusive; / = no result shown; ! = repeats disagree; [ ] = dose if it differs, or a comment. Rows were chosen to be rich in hits. Some 14% of all compounds tested hit in one or more screens of this group. Unless noted, calls come from the whole dose curve; as a rule, active = well fitted curve in the direction sought with a large enough effect; inconclusive = small, poorly fitted or top-dose-only effect, or another doubt; inactive = no such curve, though single readings can be large; an effect the other way counts as inactive or inconclusive.

SMILES | CRE-bla Fsk | HSD17B inh | A350 fluor | AID923 | HADH2 inhib | 4-MU autofl
Cc1ccc2c(c1)N[C@H](c1ccc(C(=O)O)cc1)c1cccn1-2 | 1%[7.6 µM] | ? | 5.6e-08M* | 2%[11.5 µM] | -9%[11.4 µM] | 5e-08M*
Cc1nc(Nc2ccncc2)c2oc3ccccc3c2n1 | 13% | 32µM* | i | 1% | ? | i
Cc1nnc(NC(=O)C2(c3ccccc3)CCOCC2)s1 | 10µM* | ? | ? | 0% | 6% | ?
CCc1c(C)sc(NC(=O)c2cc(-c3cc(OC)ccc3OC)on2)c1C#N | ? | -14% | 8.1e-08M* | 7% | ? | 9.1e-08M*
NCC[C@H](O)C(=O)N[C@H]1C[C@@H](N)[C@@H](O[C@H]2O[C@@H](CN)[C@@H](O)[C@@H](O)[C@@H]2O)[C@@H](O)[C@@H]1O[C@H]1O[C@@H](CO)[C@@H](O)[C@@H](N)[C@@H]1O | 2%[17.1 µM] | 3%[25.6 µM] | i | -2%[25.7 µM] | 4%[25.6 µM] | i
CCOc1ccc(N2CCCn3c2nc2c3c(=O)n(CCc3ccccc3)c(=O)n2C)cc1 | 2% | -11% | 1.5e-08M* | -1% | 3% | 1.6e-08M*
Cc1ccccc1-c1c(C)oc2cc(O)ccc2c1=O | / | 32µM* | / | -3% | 20µM* | /
COCCNC(=O)CCn1c(=O)oc2ccccc21 | -26% | -2% | 1.2e-08M* | 0% | 0% | ?
CCCCn1c2c(c(=O)n(C)c1=O)C(c1ccc(OC)cc1)N1CCCCCC1=N2 (stereo not drawn) | 10% | 1% | 2.6e-08M* | 0% | -8% | 2.5e-08M*
Cc1csc2nc3ccccc3c(=O)n12 | 10µM* | 32µM* | 3.2e-07M* | -2% | ? | 3.2e-07M*
c1ccc(Cn2nnc3c(N4CCCCCC4)ncnc32)cc1 | 3.2µM* | -1% | / | 3% | -1% | /
COc1ccc(N2CCN(C(=O)C(Cc3ccccc3)n3cccc3)CC2)cc1 (stereo not drawn) | -4% | 25µM* | / | 1% | -4% | /
CCC[C@@H]1O[C@@H]2C[C@@H]3[C@H]4CCC5=CC(=O)C=C[C@@]5(C)[C@H]4[C@H](O)C[C@@]3(C)[C@@]2(C(=O)CO)O1 | 5%[17.1 µM] | -23%[25.6 µM] | i | 2%[25.7 µM] | 4%[25.6 µM] | i
COc1ccc(OC2C=CC(C#Cc3ccc(C(C)(C)C)cc3)OC2CO)cc1 (stereo not drawn) | / | 4%[11.4 µM] | / | 0%[11.5 µM] | -5%[11.4 µM] | /
COc1ccc(CNc2ccnc(-c3cccnc3)n2)c(OC)c1 | ? | 10% | i | 1% | ? | i
COc1ccc(OC)c(-c2cc(C(=O)Nc3cccc(Cl)c3)no2)c1 | ? | 32µM* | 2.3e-07M* | 2% | 32µM* | 2.9e-07M*
Cc1ccc2nc(NC(=O)c3ccc(Cn4cc(Cl)cn4)o3)sc2c1 | -2% | 32µM* | 3.1e-08M* | 1% | 10% | 3.1e-08M*
CCOc1ccccc1NC(=O)CN(C)S(=O)(=O)c1ccc(OC)c(C)c1 | 4% | -11% | 1.3e-08M* | 0% | 1% | ?
C=CCn1c(N2CCCCCC2)nc2c1c(=O)[nH]c(=O)n2C | ? | 12% | i | 0% | 4% | i
CCOC(=O)C1CCCN(C(=O)c2cnn3c(C(F)F)cc(-c4ccc(C)cc4)nc23)C1 (stereo not drawn) | ? | 25µM* | 3.4e-08M* | 10% | 0% | 4e-08M*
Cc1nc([N+](=O)[O-])cn1-c1nc2ccccn2c1[N+](=O)[O-] | 2%[7.6 µM] | -2%[11.4 µM] | i | -1%[11.5 µM] | -3%[11.4 µM] | i
COc1ccc(C(=O)Cn2nnc(-c3ccccc3NC(=O)c3ccco3)n2)cc1 | 19% | 32µM* | ? | 1% | ? | ?
C=C1C2=CC(=O)OC(c3ccoc3)[C@]2(C)CCC1[C@]1(C)C=CC(=O)C(C)(C)C1CC(=O)OC (stereo partly drawn) | / | -3% | / | 0% | / | /
Cc1noc(C)c1C(=O)N1CCC2(CC1)CN(c1ccccc1)C2 | -2% | 6% | i | 1% | 9% | i

High-throughput results as filed in PubChem BioAssay.
